A short description of assay [1]: qHTS assay to identify small molecule antagonists of the estrogen receptor alpha (ER-alpha) signaling pathway using the BG1 cell line in the presence of 0.1 nM 17-beta-estradiol - cell viability counter screen (AID 1259241). Also: nearly all actives have a fitted effect of over 40% in size. The procedure, abridged: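 Cytotoxicity counter-screen: live-cell protease activity measured by fluorescence (30 min reagent step) in the same wells. Cells were VM7Luc4E2 with endogenous ER-alpha and ERE-driven luciferase, treated 22 hr at 37C alongside 0.1 nM 17beta-estradiol final.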
For orientation: In qHTS, concentration-response curves come from the screen itself.

A short description of assay [2]: qHTS assay to identify small molecule antagonists of the androgen receptor (AR) signaling pathway using the MDA cell line in the presence of 0.5 nM R1881 - cell viability counter screen (AID 1259242). Also: nearly all actives have a fitted effect of over 45% in size. In outline: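 R1881 at 0.5 nM final stimulated MDA-kb2 cells during 16 hr compound treatment at 37C. Cytotoxicity read: CellTiter-Fluor fluorescence after 30 min.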

Assay [3] deals with Estrogen receptor (Homo sapiens) (UniProt P03372). Put plainly: qHTS assay to identify small molecule antagonists of the estrogen receptor alpha (ER-alpha) signaling pathway using the BG1 cell line in the presence of 0.1 nM 17-beta-estradiol (AID 1259244). Also: nearly all actives have a fitted effect of over 50% in size. In outline: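 VM7Luc4E2; 4xERE-luciferase; 0.1 nM E2 final; 22 h co-incubation, 37C; ONE-Glo luminescence after 30 min at room temperature.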

Assay [4] is described as follows: qHTS assay to identify small molecule HDAC inhibitors (AID 1259364). Also: potency is read from the fitted curve at half-maximal effect.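 Also: wild-type HCT-116 cells with endogenous class I/II HDAC activity; nearly all actives have a fitted effect of over 45% in size.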 As to activity change, negative = inhibition: top concentration of the series differs between compounds. The procedure, abridged:
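Relative class I and II HDAC activity is taken from the luminogenic signal in HCT-116 cells, with compound exposure 2 hr and reagent development 30 min at room temperature.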

The nature of assay [5]: qHTS assay to identify small molecule HDAC inhibitors - cell viability counter screen (AID 1259365). Also: series mostly up to about 92 µM; nearly all actives have a fitted effect of over 50% in size. In outline: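 CellTiter-Glo luminescence (30 min, room temperature) reported viability after a 2 h compound exposure at 37 C. Cells: wild-type HCT-116, 1,500 per well, seeded the night before.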
A short description of assay [6]: qHTS assay to identify small molecule agonists of the sonic hedgehog signaling (Shh) pathway - cell viability counter screen (AID 1259366). Also: nearly all actives have a fitted effect of over 50% in size. In outline: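 Cytotoxicity counter screen: CellTiter-Fluor reagent added after 23 h compound exposure, then 1 h at 37C and fluorescence read. Cells were 3T3 Gli1-Luc, seeded 2,000 per well and dosed 4 h post-plating.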
Assay [7] in a line: qHTS assay to identify small molecule agonists of the sonic hedgehog signaling (Shh) pathway (AID 1259368; calls by dose curve;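 also: NIH/3T3-derived 3T3Gli1-Luc cells carrying a stable Gli1-driven firefly luciferase reporter; series mostly up to about 92 µM; nearly all actives have a fitted effect of over 15% in size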). In outline: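 Mouse fibroblast (NIH/3T3) reporter cells with stably integrated Gli1-Luc were treated 24 hr with compound; firefly luciferase luminescence served as the read-out.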
The nature of assay [8]: qHTS assay to identify small molecule antagonists of the sonic hedgehog signaling (Shh) pathway (AID 1259369; calls by dose curve; also: nearly all actives have a fitted effect of over 45% in size; also: potency is read from the fitted curve at half-maximal effect). In outline: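 Conditioned medium drives Shh signalling in 3T3Gli1-Luc cells; compounds in DMSO co-applied, 24hr at 37 C, then luciferase luminescence.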
Assay [9] addresses Estrogen receptor beta (Homo sapiens) (UniProt Q92731). The experiment in a line: qHTS assay to identify small molecule agonists of the estrogen receptor beta (ER-beta) signaling pathway (AID 1259377; active = well fitted activation curve with a large enough effect in the signal ratio in the repeat runs, not every such curve was filed as active; the % refers to the signal ratio). The procedure, abridged:
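Ratiometric beta-lactamase FRET read-out came after 2 h substrate loading at room temperature. It followed 16 h compound treatment at 37C of GripTite HEK293T cells carrying a UAS-bla reporter, plated in 2% charcoal-stripped FBS medium.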

Assay [10] in a line: qHTS assay to identify small molecule agonists of the androgen receptor (AR) signaling pathway in the presence of an antagonist - cell viability counter screen (AID 1259379).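 Also: MDA-kb2 human breast cancer cells carrying an MMTV luciferase reporter; series mostly up to about 92 µM; nearly all actives have a fitted effect of over 25% in size.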 The procedure, abridged:
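A CellTiter-Fluor read-out measured viability of MDA-kb2 reporter cells (MMTV promoter with AR and GR response elements). Treatment: nilutamide 3.0uM final with compounds at 15 concentrations, 16 hr, 37C, 0% CO2.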

Assay [11] in a line: qHTS assay to identify small molecule agonists of the estrogen receptor beta (ER-beta) signaling pathway - cell viability counter screen (AID 1259380). Also: nearly all actives have a fitted effect of over 30% in size. Also: potency is read from the fitted curve at half-maximal effect. The procedure, abridged: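 Cells used were ER-beta-UAS-bla HEK293T in medium with 2% charcoal-stripped FBS. They were treated for 16 hr at 37C. Viability came from CellTiter-Glo luminescence.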
A short description of assay [12]: qHTS assay to identify small molecule antagonists of the estrogen receptor beta (ER-beta) signaling pathway - cell viability counter screen (AID 1259382). Also: series mostly up to about 92 µM; nearly all actives have a fitted effect of over 55% in size. In outline: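 Agonist-stimulated (1nM E2) ER-beta-UAS-bla HEK293T cells are incubated with library compounds for 16 hr at 37C. Cell viability is then assessed in the reporter-assay wells by adding CellTiter-Glo and reading luminescence after 30 min.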

Assay [13] has as its target Estrogen receptor (Homo sapiens) (UniProt P03372). Put plainly: qHTS assay to identify small molecule agonists of the estrogen receptor alpha (ER-alpha) signaling pathway in the presence of an antagonist (AID 1259383; calls by dose curve; also: top concentration of the series differs between compounds; nearly all actives have a fitted effect of over 15% in size). The procedure, abridged:
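Using VM7Luc4E2 cells seeded 24hr before treatment, antagonist ICI-182,780 (10.0nM final) was added, followed by compounds at 15 concentrations. Plates incubated 22hr; ONE-Glo luminescence quantified reporter activity.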

Assay [14] concerns the target Thyrotropin receptor (Homo sapiens) (UniProt P16473). Put plainly: qHTS assay to identify small molecule antagonists of the thyroid stimulating hormone receptor (TSHR) signaling pathway (AID 1259385; calls by dose curve; also: nearly all actives have a fitted effect of over 20% in size). The procedure, abridged: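 TSHR-HEK293 cells (800/well) plated 18 h, then compounds with Ro20-1724 and TSH at 1.5 ng/mL final, 30 min at room temperature. cAMP quantified by HTRF (cAMP-d2/anti-cAMP-cryptate, 1 h); 15 concentrations in triplicate.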

The nature of assay [15]: qHTS assay to identify small molecule agonists or antagonists of the thyroid stimulating hormone receptor (TSHR) signaling pathway - wild type cell line counter screen (AID 1259384; calls by dose curve). The procedure, abridged:
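Wild-type Hek293 cells, 800/well, 18 h at 37C, then compound with Ro20-1724 for 30 min RT. cAMP by HTRF (cAMP-d2/anti-cAMP cryptate), 1 h RT, fluorescence read. 15 concentrations, triplicates.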

Assay [16] is described as follows: qHTS assay to identify small molecule antagonists of the sonic hedgehog signaling (Shh) pathway - cell viability counter screen (AID 1259367). Also: nearly all actives have a fitted effect of over 55% in size. The procedure, abridged:
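NIH/3T3-derived Gli1-Luc reporter cells, 2,000/well, plated 4 hr before compound addition, then stimulated with conditioned medium for 24 hr at 37C. Viability measured in the same wells by CellTiter-Fluor fluorescence, reagent added at 23 hr for 1 hr.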

Assay [17] deals with Estrogen receptor beta (Homo sapiens) (UniProt Q92731). Put plainly: qHTS assay to identify small molecule antagonists of the estrogen receptor beta (ER-beta) signaling pathway (AID 1259378; active = well fitted inhibition curve with a large enough effect in the signal ratio in the repeat runs, not every such curve was filed as active; the % refers to the signal ratio). The procedure, abridged: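 ER-beta-UAS-bla HEK293T cells in 2% charcoal-stripped FBS medium treated with compound plus 1nM final 17-beta-estradiol for 16 hr at 37C. Beta-lactamase reporter read by FRET substrate fluorescence after 2 hours at room temperature.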

Each structure is given as a SMILES string. Unmarked numbers belong to inactive results. Records with an inconclusive call do not appear. Activity calls are given as the source filed them. Unless noted, calls follow the shape of the dose curve; as a rule, active = well fitted curve in the direction sought with a large enough effect in the repeat runs; inconclusive = weak or mixed curves; inactive = no such curve, though single readings can be large; an effect the other way counts as inactive or inconclusive.
% is scaled to controls: 0 for no effect and ±100 for the full control effect.

Chain of Estrogen receptor (Homo sapiens) (P03372 whole entry, looked up): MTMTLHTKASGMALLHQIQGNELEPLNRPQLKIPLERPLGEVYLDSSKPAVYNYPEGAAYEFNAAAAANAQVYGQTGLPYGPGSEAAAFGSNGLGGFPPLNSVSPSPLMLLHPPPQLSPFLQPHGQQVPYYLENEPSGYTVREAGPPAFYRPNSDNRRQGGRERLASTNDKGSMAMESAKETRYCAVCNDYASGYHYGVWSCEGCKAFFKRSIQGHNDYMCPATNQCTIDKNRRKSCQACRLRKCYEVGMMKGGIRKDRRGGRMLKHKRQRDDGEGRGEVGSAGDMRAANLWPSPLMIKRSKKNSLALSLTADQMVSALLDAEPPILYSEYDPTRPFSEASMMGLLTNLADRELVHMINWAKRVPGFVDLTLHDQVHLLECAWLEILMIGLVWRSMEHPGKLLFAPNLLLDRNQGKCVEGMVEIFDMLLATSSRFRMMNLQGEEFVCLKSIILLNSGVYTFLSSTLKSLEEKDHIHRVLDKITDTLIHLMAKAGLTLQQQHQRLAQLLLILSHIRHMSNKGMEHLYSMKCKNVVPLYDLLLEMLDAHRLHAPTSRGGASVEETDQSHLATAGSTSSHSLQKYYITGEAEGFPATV
Chain of Estrogen receptor beta (Homo sapiens) (Q92731 whole entry, looked up): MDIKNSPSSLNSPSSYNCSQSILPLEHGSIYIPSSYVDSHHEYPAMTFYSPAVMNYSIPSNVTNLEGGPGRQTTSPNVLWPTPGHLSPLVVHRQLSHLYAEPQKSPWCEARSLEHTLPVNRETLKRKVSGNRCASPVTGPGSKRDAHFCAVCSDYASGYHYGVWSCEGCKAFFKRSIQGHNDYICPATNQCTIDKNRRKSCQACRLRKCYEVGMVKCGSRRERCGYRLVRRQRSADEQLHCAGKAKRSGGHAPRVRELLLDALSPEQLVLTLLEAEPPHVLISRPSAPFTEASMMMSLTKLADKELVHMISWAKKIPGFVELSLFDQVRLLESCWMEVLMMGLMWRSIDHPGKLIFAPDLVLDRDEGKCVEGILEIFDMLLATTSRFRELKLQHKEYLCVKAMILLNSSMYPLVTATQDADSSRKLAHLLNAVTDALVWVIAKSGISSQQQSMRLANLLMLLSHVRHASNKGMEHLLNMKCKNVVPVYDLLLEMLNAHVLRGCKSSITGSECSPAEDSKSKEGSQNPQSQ
Chain of Thyrotropin receptor (Homo sapiens) (P16473 whole entry, looked up): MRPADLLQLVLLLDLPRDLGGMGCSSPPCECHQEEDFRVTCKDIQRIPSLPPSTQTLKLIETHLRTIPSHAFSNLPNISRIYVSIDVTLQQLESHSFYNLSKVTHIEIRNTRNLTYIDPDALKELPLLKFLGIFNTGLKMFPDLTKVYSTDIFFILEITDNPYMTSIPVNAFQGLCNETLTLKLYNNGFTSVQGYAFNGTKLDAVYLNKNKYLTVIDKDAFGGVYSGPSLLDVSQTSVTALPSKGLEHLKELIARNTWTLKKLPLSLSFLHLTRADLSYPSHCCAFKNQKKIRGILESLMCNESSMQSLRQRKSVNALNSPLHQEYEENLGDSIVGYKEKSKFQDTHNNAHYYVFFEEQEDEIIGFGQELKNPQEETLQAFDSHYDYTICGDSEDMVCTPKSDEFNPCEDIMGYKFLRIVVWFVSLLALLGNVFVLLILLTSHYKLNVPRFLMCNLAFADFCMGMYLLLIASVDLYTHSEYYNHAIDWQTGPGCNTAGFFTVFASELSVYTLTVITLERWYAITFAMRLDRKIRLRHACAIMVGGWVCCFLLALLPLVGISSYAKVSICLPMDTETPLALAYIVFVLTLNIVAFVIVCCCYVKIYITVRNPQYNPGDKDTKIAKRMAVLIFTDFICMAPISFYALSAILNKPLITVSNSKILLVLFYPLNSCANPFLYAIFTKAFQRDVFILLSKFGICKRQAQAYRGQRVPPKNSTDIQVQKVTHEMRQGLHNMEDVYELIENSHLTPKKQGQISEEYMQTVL

Take `CCOC(=O)CC(O)(CC(=O)OCC)C(=O)OCC`: the Potency entry in [1], in [2], in assay [3], in assay [4], in assay [6] and in [7] was “inactive” in each case. The Potency entry in assay [9], in [10], in assay [11], in [12], in assay [13] and in assay [14] was “inactive” throughout. Also, the call in assay [5] was inactive. Besides, the Potency in assay [8] is 68.6 µM (active).
Regarding `CC(C)C/C=C(\C=O)c1ccccc1`, the Potency result in assay [1], in assay [2], in [3], in assay [4], in assay [7] and in assay [8] was “inactive” each time. Moreover, the Potency entry in assay [11], in assay [12], in [13] and in [14] was “inactive” each time. For the same compound, the outcome in assay [5] and in [15] was inactive.
On to `O=C(Cl)c1cc(Cl)cc(Cl)c1`, for which the Potency result in assay [1], in assay [2], in assay [3], in [4], in [6] and in assay [16] was “inactive” throughout. The Potency entry in assay [7], in [9], in assay [17], in [11], in assay [12] and in assay [13] was “inactive” each time. Further, the call in assay [5] and in [15] was inactive.
Turning to `CCCCCCCCCCCCCCCCCCCl`, the activity change, negative = cytotoxicity is 5.01% [at 8.39 µM] in assay [1]; 1.46% [at 8.39 µM] in [5]; 1.57% [at 8.39 µM] in [10]; 2.61% [at 8.39 µM] in [11]; -0.0396% [at 8.39 µM] in [12]. Further, the viability change, negative = cytotoxic in assay [2] was 5.37% [at 8.39 µM]; in [6], 3.36% [at 8.39 µM]. Further, the activity change, negative = inhibition in [3] was -0.369% [at 8.39 µM]; in [4] it was 2.06% [at 8.39 µM]; in [8], -7.01% [at 8.39 µM]; in assay [14], 0.518% [at 8.39 µM]. Besides, the activity change in [7] is 0.949% [at 8.39 µM, stronger effect = higher value]. The activation in assay [9] is -3.3% [at 8.39 µM]; in [13], 0.705% [at 8.39 µM]. For the same compound, in [17], the activity, negative = inhibition is 21.3% [at 8.39 µM]. Besides, the cAMP activity change in assay [15] was -0.012% [at 8.39 µM].
With `COc1ccc(/C=C/c2cc(OC)cc(=O)o2)cc1`, the Potency entry in assay [1], in assay [2], in assay [3], in assay [8], in assay [9] and in assay [10] was “inactive” throughout. Further, the Potency entry in assay [11], in assay [12] and in assay [13] was “inactive” in each case. For the same compound, the Potency in assay [4] was 6.26 µM (active). For the same compound, in [5], the call was inactive.
Turning to `Nc1cccc2c(=O)[nH][nH]c(=O)c12`, the Potency result in [1], in assay [2], in assay [3], in assay [4], in assay [6] and in assay [16] was “inactive” each time. The Potency result in assay [7], in [8], in assay [10], in assay [13] and in assay [14] was “inactive” throughout. The compound was classed as inactive in assay [5]. Moreover, the Potency in assay [11] was 24.5 µM (active).
Consider `O=C(N[C@@H](Cc1ccccc1)[C@@H](O)C(=O)N1C[C@@H](O)[C@@H](O)C1)c1cc2cc(Cl)ccc2[nH]1`, for which the Potency entry in assay [1], in assay [2], in assay [3], in assay [4], in [7] and in assay [8] was “inactive” each time. Besides, the Potency result in assay [9], in assay [10], in assay [12], in [13] and in [14] was “inactive” each time. Further, the outcome in [5] was inactive.
Take `Cc1ccccc1CCO`: the Potency result in assay [1], in assay [2], in assay [3], in [4], in assay [6] and in assay [16] was “inactive” in each case. Besides, the Potency result in assay [7], in assay [9], in assay [17], in assay [10], in [11] and in [12] was “inactive” throughout. The Potency result in assay [13] and in assay [14] was “inactive” each time. Further, the compound was classed as inactive in assay [5] and in [15].
Turning to `CC(Cc1ccccc1)(NC(=O)CN)c1ccccc1` (configuration not stated), the Potency entry in [1], in assay [2], in assay [3], in assay [4], in assay [6] and in [16] was “inactive” throughout. Besides, the Potency entry in assay [7], in assay [9], in [17], in assay [10], in [12] and in [13] was “inactive” in each case. Moreover, in assay [14], the Potency result is “inactive”. Besides, the call in assay [5] and in assay [15] was inactive.
For the compound `O=P(c1ccccc1)(c1ccccc1)c1ccccc1`, the Potency result in assay [1], in [2], in [3], in [4], in assay [6] and in assay [16] was “inactive” in each case. The Potency result in assay [7], in [8], in assay [11], in assay [12], in assay [13] and in [14] was “inactive” throughout. In addition, the call in [5] and in assay [15] was inactive.
On to `Cc1c(Cl)cccc1Nc1ccccc1C(=O)O`, for which the Potency entry in assay [1], in assay [2], in assay [3], in assay [4], in [6] and in assay [16] was “inactive” each time. The Potency entry in assay [7], in [8], in assay [10], in [11], in assay [13] and in assay [14] was “inactive” throughout. Also, in [15], the outcome was inactive.
For the compound `O=C(O)c1ccccc1-n1cc(C(=O)O)c(=O)c2cc(Nc3c(F)cc(F)cc3Cl)c(Cl)cc21`, the Potency entry in assay [1], in assay [2], in [3], in assay [4], in assay [6] and in assay [16] was “inactive” each time. In addition, the Potency entry in assay [7], in [8], in [9], in assay [17], in assay [10] and in assay [11] was “inactive” in each case. Moreover, the Potency entry in assay [12], in assay [13] and in assay [14] was “inactive” in each case. Also, the compound was classed as inactive in [15].
Regarding `CCCCCCC/C=C/C=O`, the Potency entry in assay [1], in [2], in assay [3], in assay [6], in assay [16] and in [7] was “inactive” throughout. The Potency entry in assay [11], in assay [12], in assay [13] and in assay [14] was “inactive” in each case. Also, the result in [15] was inactive.

The values are drawn from PubChem BioAssay (Tox21).
